p53ts 39C tox – cytotoxicity in p53ts cells at nonpermissive temperature; H1299-p53A138V viability at 39C, ATP luminescence, 24 h; Potency, µM (series often up to 46.1 µM), usual class: cytotoxic; 130,000 compounds, 1.5% hits; note: nearly all actives have a fitted effect of over 55% in size
Luciferase inh – blocks Photinus pyralis firefly luciferase activity. 72,000 compounds, 2.2% hits. AID 411. Potency, µM (highest dose often 57.1 µM), usual class: inhibitors. P08659. purified firefly luciferase, luminescence, 8 min; note: nearly all actives have a fitted effect of over 40% in size
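Titration-based qHTS; buffer 50 mM imidazole pH 7.2, 50 mM KCl, 7 mM MgCl2, 10 uM ATP, 0.01% Tween 20, 0.05% BSA; luciferase/luciferin detector mix added after compound; 8 min, ambient; luminescence.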
Tau filament bind – binds recombinant human tau filaments; recombinant tau filaments, thioflavin S fluorescence, 15 h; filaments grown with octadecylsulfate alongside compound; Potency, µM (doses to about 57.1 µM); 71,000 compounds, 2% hits;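 note: actives lower thioflavin S fluorescence by blocking filaments or displacing dye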
Target sequence (P10636 whole entry, looked up): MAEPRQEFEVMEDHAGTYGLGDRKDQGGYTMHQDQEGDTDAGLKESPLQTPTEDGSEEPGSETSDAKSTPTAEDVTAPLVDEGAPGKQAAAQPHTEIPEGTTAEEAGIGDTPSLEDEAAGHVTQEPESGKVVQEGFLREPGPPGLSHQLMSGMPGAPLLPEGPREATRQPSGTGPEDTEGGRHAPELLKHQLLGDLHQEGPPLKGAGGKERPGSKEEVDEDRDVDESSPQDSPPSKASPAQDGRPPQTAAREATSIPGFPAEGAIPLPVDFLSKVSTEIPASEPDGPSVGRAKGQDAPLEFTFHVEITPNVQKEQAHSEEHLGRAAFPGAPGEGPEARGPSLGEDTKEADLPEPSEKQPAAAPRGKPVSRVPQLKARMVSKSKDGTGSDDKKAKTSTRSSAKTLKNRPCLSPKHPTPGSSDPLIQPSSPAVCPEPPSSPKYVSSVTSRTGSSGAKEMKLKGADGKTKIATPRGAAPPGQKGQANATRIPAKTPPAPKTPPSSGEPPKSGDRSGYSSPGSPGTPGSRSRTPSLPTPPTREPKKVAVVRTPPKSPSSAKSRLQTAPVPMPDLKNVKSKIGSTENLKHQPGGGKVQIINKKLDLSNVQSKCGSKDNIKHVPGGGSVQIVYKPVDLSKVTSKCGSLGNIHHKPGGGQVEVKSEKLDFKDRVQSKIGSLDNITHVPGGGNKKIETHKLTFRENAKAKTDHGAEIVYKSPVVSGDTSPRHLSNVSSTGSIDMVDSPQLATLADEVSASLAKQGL
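Tau 2 uM in ThS buffer dispensed; compound added; 60 uM ODS added (finals 1 uM tau, 30 uM ODS); 15 h 37 C; fluor ex450/em510.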
Imprint erasure – induces erasure of genomic imprints in mouse ES cells; mouse ES Peg3-LacZ reporter, beta-gal luminescence, 40 h; Potency, µM (doses to about 60.7 µM), most hits filed as activators; 110,000 compounds, 0.02% hits
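Each well holds 300 Peg3LacZ-Neo (maternal) female ES cells incubated 40 h at 37C, 5% CO2. LacZ is measured by BetaGlo luminescence, with AC50 and maximum efficacy derived from dose-response curves.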
p53ts 32C tox – cytotoxicity in p53ts cells at permissive temperature. H1299-p53A138V at 32C, ATP luminescence viability, 24 h. Potency, µM (highest dose often 46.1 µM), actives largely listed as cytotoxic. 130,000 compounds, 0.93% hits; note: nearly all actives have a fitted effect of over 55% in size
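H1299-p53 A138V cells (temperature-sensitive p53) exposed 24 h to up to 46 uM compound at 32C, where p53 is wild-type in conformation. Viability read as ATP luminescence and normalised to DMSO and 100 uM tamoxifen. AC50 fitted with the Hill equation.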
Hits are given with their value; - = inactive; ? = inconclusive; . = no result shown; ! = repeats disagree; [ ] = dose if it differs, or a comment. Compounds with a hit are over-represented: about 3.4% of the library has one in this group of screens. Calls come from the whole dose curve; as a rule, active = well fitted curve in the direction sought with a large enough effect; inconclusive = small, poorly fitted or top-dose-only effect, or another doubt; inactive = no such curve, though single readings can be large; an effect the other way counts as inactive or inconclusive.

SMILES | p53ts 39C tox | Luciferase inh | Tau filament bind | Imprint erasure | p53ts 32C tox
Cc1c(C)c2c(c(C)c1O)CCC(C)(COc1ccc(CC3SC(=O)NC3=O)cc1)O2 (configuration not stated) | . | . | . | - | .
CC(C)NCC(O)COc1ccc(COCCOC(C)C)cc1 (configuration not stated) | - | . | . | ? | -
CCN(CC)c1ccc(NC(=O)c2cncc(Br)c2)cc1 | - | - | 20µM | . | -
Cc1[nH]c2ccc(C(=O)NCCc3ccccc3Cl)cc2c1C | - | . | . | -[10.9 µM] | -
CCOc1ccc(CNC(=O)CN2N=C(c3ccccc3)CCC2=O)cc1OC | - | . | . | -[10.9 µM] | -
CCCCOC(=O)C(C#N)c1nc2ccccc2nc1N1CCOCC1 (configuration not stated) | - | - | 3.98µM | - | -
Cc1ccc(N2C(=O)C3C(C2=O)C2C=CC3C23CC3)cc1 (configuration not stated) | ? | 12.6µM | - | - | ?
Cc1nnc(C)n1/N=C/c1ccc2c(c1)OCCO2 | - | - | - | - | -
O=C(CN1CCOc2ccccc21)NC1CCN(Cc2ccccc2)CC1 | - | - | 12.6µM | - | -
Cc1cc(C(=O)Nc2sc3c(c2C#N)CCC3)no1 | 13µM | 16µM | - | - | 10µM
COC(=O)c1cc(CSc2nnc(-c3ccccc3)c(-c3ccccc3)n2)oc1C | - | - | 16µM | - | -
CCOc1ccccc1N1CSC2=C(C#N)C(c3c(OC)ccc4ccccc34)CC(=O)N2C1 (configuration not stated) | - | ? | 25µM | - | -
CCOc1ccc2nc(NS(C)(=O)=O)sc2c1 | - | - | 15.8µM | - | -
Cc1nn(Cc2ccc(Cl)cc2Cl)c(C)c1NC(=O)C1C2CCC(O2)C1C(=O)O (configuration not stated) | - | . | . | . | -
COc1ccc(N2CCN(C(=O)C(C)n3nc(C)c4sc5ccccc5c4c3=O)CC2)cc1 (configuration not stated) | 10µM | . | . | -[10.9 µM] | 10µM
COc1ccc(CCNC(=O)c2cnc3sc(N4CCCCC4)nn3c2=O)cc1OC | - | . | . | -[10.9 µM] | -
COc1cc(C(=O)Nc2ccc(N(C)C)cc2)cc(OC)c1OC | - | ? | 10µM | - | -
O=C(c1cc(-c2ccncc2)nc2ccc(Br)cc12)N1CCN(c2ccccn2)CC1 | - | - | 31.6µM | - | -
Cc1ccc2nc(-c3cc(NC(=O)COc4ccc(C)c(C)c4)ccc3Cl)oc2c1 | 13µM | . | . | -[10.9 µM] | ?
COC(=O)C1=C(C)NC(C)=C([N+](=O)[O-])[C@H]1c1ccccc1C(F)(F)F | - | - | 31.6µM | - | -
Nc1nc(-c2cc(-c3cccc4ccccc34)nc(N)n2)cc(-c2cccc3ccccc23)n1 | -[9.22 µM] | -[11.4 µM] | -[11.4 µM] | -[10.9 µM] | -[9.22 µM]
c1csc(-c2nn3c(C4COc5ccccc5O4)nnc3s2)c1 (configuration not stated) | - | - | - | - | -
O=S(=O)(/C=C/c1ccccc1)Nc1ccc(N2CCOCC2)cc1 | - | - | 25µM | - | -
COc1ccc(OC)c(N2Cc3cc(C)c(C)cc3C2)c1 | - | - | 16µM | - | -
COc1ccccc1Nc1cc(C(=O)NCc2cccs2)c2ccccc2n1 | ? | . | . | -[10.9 µM] | -
SMILES | p53ts 39C tox | Luciferase inh | Tau filament bind | Imprint erasure | p53ts 32C tox
COc1ccc(CCCc2nnc(SCC(=O)Nc3ccc(C)cc3C)o2)cc1 | - | . | . | -[10.9 µM] | -
O=C(Nc1cc2ccc(O)cc2oc1=O)c1ccccc1 | 7.94µM | . | . | -[10.9 µM] | ?
Cc1ccc(CNC(=O)Cn2c(=O)n(Cc3ccccc3)c(=O)c3c2c2cc(C)ccc2n3C)cc1 | - | . | . | -[10.9 µM] | -
COc1ccc(CC(=O)NCc2ccc3c(c2)CCN3C(=O)c2ccc(C)cc2)cc1OC | - | . | . | -[10.9 µM] | -
Cc1ccc(S(=O)(=O)N2CCN(C(=O)c3cc(-c4ccc(Br)cc4)n[nH]3)CC2)c(C)c1 | . | . | . | . | -
CCOC(=O)c1cc(-c2ccc(F)cc2)n(CC(=O)NC2CCCCC2)c1C | - | . | . | -[10.9 µM] | -
Cc1cccc(NC(=O)CSc2nnc(NC(=O)Nc3ccccc3)s2)c1C | - | . | . | -[10.9 µM] | -
COc1cc2c3cc1Oc1c(OC)c(OC)cc4c1[C@@H](Cc1ccc(O)c(c1)Oc1ccc(cc1)C[C@@H]3N(C)CC2)N(C)CC4 | - | -[11.4 µM] | ? | - | -
C[C@H](Br)C(=O)Nc1ccc(C(=O)O)c(O)c1 | -[9.22 µM] | -[11.4 µM] | -[11.4 µM] | -[10.9 µM] | -[9.22 µM]
Cc1cccc(-c2noc(-c3ccccc3C(=O)NCC3CCCO3)n2)c1 (configuration not stated) | - | 16µM | - | - | -
COc1ccc(CCN2C(=O)c3[nH]nc(-c4ccccc4O)c3C2c2ccc(OC)c(OC)c2)cc1 (configuration not stated) | - | . | . | -[10.9 µM] | -
CCOC(=O)c1cc(-c2ccc(C)cc2)n(CCC(=O)Nc2ccc(C(C)C)cc2)c1C | - | . | . | -[10.9 µM] | -
Cc1ccc2c(CNCCc3ccccc3)c(C(=O)O)n(Cc3ccccc3C)c2c1 | - | . | . | -[10.9 µM] | -
CN1CCc2c(sc3c2c(=O)n(-c2ccccc2)c2nncn32)C1 | - | - | - | - | -
CC1CCN(c2ccc(-c3cccc(NS(=O)(=O)c4ccc(F)cc4F)c3)nn2)CC1 | 13µM | . | . | -[10.9 µM] | 16µM
CC1CCCCN1C(=O)Cn1ncc2c3ccccc3n(Cc3ccccc3F)c2c1=O (configuration not stated) | - | . | . | -[10.9 µM] | -
COc1ccc(N2CSC3=C(C#N)C(c4ccc(OC)c(OC)c4)CC(=O)N3C2)c(OC)c1 (configuration not stated) | - | - | 20µM | - | ?
O=S(=O)(Nc1cccc(-c2ccc(N3CCCCC3)nn2)c1)c1ccc(F)cc1F | ? | . | . | -[10.9 µM] | 13µM
CCc1ccccc1Nc1nn2c(=O)c3ccc(C(=O)NCc4ccccc4OC)cc3nc2s1 | - | . | . | -[10.9 µM] | -
Cc1nn(C(C)C(=O)NC2CCC(C)CC2)c(=O)c2c1sc1ccccc12 (configuration not stated) | 10µM | . | . | -[10.9 µM] | 11.2µM
Nc1nc(-c2ccc(Br)cc2)cs1 | - | 13µM | - | - | -
CCN1CCN(c2cc(C)c3cc(NC(=O)c4ccc(Br)o4)ccc3n2)CC1 | - | - | - | - | -
Cc1ccc2c(c1)-c1c(ssc1=S)C(C)(C)N2C(=O)CSc1nncn1C | - | - | 7.9µM | - | -
O=C(CN1CCC(C(=O)c2ccc(F)cc2)CC1)Nc1ccc(F)cc1 | - | . | . | . | -
FC(F)C(F)(F)C1=CC(c2cccs2)=NCCN1 | - | - | 16µM | - | -
Cc1ccc2nc(-c3ccc(Cl)c(NC(=O)c4cccnc4)c3)oc2c1 | ? | . | . | -[10.9 µM] | ?
COc1cc(NC(=O)C2CCCCN2)ccc1OCC(C)C (configuration not stated) | - | - | - | - | -
Cn1c(/N=C/c2c[nH]c3ccccc23)nc2ccccc21 | - | 0.631µM | - | - | -
Cc1cccc(OCC(=O)Nc2ccc(S(=O)(=O)Nc3onc(C)c3C)cc2)c1C | - | . | . | -[10.9 µM] | -
